Hits are enriched below; roughly 3% of the tested compounds scored in any of these assays.
C8 TRAIL sens: sensitizes caspase-8 expressing cells to TRAIL; NB7+C8 cells + TRAIL, ATPlite viability luminescence; inhibition (viability loss, TRAIL sensitization), % at 10 µM; 360,000 tested, 1% active; AID 624354;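 active = compounds causing at least 50% loss of cell viability in the single-dose screen, relative to plate controls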
SENP6 block: blocks the human protease SENP6; Recombinant SENP6 catalytic domain, aminoluciferin luminescence; 330,000 tested, 1.8% active; inhibition, % at 10 µM; Q9GZR1;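 active = inhibition above about 50% at the single tested dose, limit read from the data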
SENP8 block-1: SENP8 protease inhibition. purified SENP8, Z-RLRGG-aminoluciferin cleavage, luminescence. Q96LD8. inhibition, % at 10 µM. 330,000 tested, 1.2% active; in the data active = inhibition above about 50%
Target sequence (Q96LD8 whole entry, looked up): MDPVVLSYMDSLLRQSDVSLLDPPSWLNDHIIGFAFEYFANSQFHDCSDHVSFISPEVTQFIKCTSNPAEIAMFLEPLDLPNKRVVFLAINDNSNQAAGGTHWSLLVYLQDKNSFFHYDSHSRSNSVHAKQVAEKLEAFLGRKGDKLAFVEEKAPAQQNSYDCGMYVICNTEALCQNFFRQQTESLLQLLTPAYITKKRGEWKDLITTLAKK
PPC-1+TRAIL kill: PPC-1 cancer cell killing with TRAIL present. PPC-1 cells + TRAIL, ATPLite viability luminescence. AID 1443. cell killing (% activity), % at 4 µM or 5 µM. 220,000 tested, 0.41% active;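 active = cell killing above 50% in the first pass at 4 µM, then a duplicate retest at 5 µM averaging 50% or more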
SENP8 block-2: SENP8 (human) protease inhibition | Q96LD8 | recombinant SENP8, Nedd8 substrate fluorescence | inhibition, % at 20 µM | 360,000 tested, 0.64% active | AID 602440; in the data active = inhibition mostly above about 40%, no sharp cut-off; inactive = mostly below about 27%
SENP7 inh: blocks the human protease SENP7 | recombinant SENP7, Z-RLRGG-aminoluciferin luminescence, 40 min | AID 434973 | inhibition, % at 5 µM | Q9BQF6 | 330,000 tested, 1.5% active;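 active = inhibition above about 50% at the single test dose, limit read from the data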
Target sequence (Q9BQF6 706-1050 limits assumed): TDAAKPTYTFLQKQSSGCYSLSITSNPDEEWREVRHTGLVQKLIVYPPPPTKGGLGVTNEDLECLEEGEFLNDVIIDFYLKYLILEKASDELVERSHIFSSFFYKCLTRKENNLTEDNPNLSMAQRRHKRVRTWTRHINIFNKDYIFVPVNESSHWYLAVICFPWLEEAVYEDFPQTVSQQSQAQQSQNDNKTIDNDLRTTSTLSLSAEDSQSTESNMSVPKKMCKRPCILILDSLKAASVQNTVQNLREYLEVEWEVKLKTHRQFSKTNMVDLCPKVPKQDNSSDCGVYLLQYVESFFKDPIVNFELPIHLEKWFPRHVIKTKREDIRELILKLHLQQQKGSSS
A number is an active result; – = inactive; · = no result given.

SMILES | C8 TRAIL sens | SENP6 block | SENP8 block-1 | PPC-1+TRAIL kill | SENP8 block-2 | SENP7 inh
Brc1ccc2nc3c(n2c1)CCCC3 | – | – | – | – | – | –
CC(C)(C)c1ccc(O)c(/C=N\O)c1 | 72 | – | – | – | – | –
O=C(NC(=S)N1CCCCC1CO)c1cc(Br)ccc1Cl (configuration not stated) | – | – | – | · | – | –
COC(=O)CSc1nnc(NC(=O)/C=C\c2ccc3c(c2)OCO3)s1 | 53 | – | – | – | – | –
N#Cc1ccc(NC(=O)Cn2cnc(S(=O)(=O)N3CCCC3)c2)cc1 | – | – | – | · | – | –
COc1ccc(-c2cn3c(C)c(C(=O)Nc4cccc(NC(C)=O)c4)sc3n2)cc1 | 69 | – | – | – | – | –
CN1CCN(Cn2cc(/C=C/C(=O)c3ccccc3)c3ccccc32)CC1 | – | 59 | – | – | – | –
Cc1ccc(OC(=O)CCNC(=O)c2ccccc2Cl)c(Br)c1 | – | – | – | · | – | –
COC(=O)CSc1nnc(NC(=O)c2ccc3c(c2)OCO3)s1 | 77 | – | – | · | – | –
CN(C)C(=S)N=c1ssc(=S)n1Cc1cccnc1 | – | · | · | · | – | ·
CCc1ccc([C@H]2[C@@H]3C(=O)C[C@@H]4C(=O)N(c5ccccc5)C(=O)[C@@H]4[C@@H]3CN2S(=O)(=O)c2ccc(C)cc2)cc1 | 86 | · | · | · | – | ·
CSc1ccc(/C=C/C(=O)c2c(O)cc(C)oc2=O)cc1 | 63.8 | – | – | · | – | –
Cc1noc(C)c1S(=O)(=O)N1CCCC(C(=O)NCc2ccccc2Cl)C1 (configuration not stated) | – | – | – | · | – | –
CCSC(=O)N=Nc1ccc(O)cc1 | – | · | · | · | – | ·
O=C(c1ccc(N2CCOCC2)c([N+](=O)[O-])c1)N1CCN(c2ccccc2)CC1 | – | · | · | · | – | ·
c1cc(-c2ccc(N3CCOCC3)cc2)n2cnnc2c1 | – | · | · | · | – | ·
COc1ccccc1N1CCN(C2=Nc3cccc4cccc2c34)CC1 | 67 | – | – | – | – | –
CCOC(=O)C1(C)CCCN(C(=O)c2ccccc2OC(F)(F)F)C1 (configuration not stated) | – | · | · | · | – | ·
Cc1ccc(Cl)cc1N1CCN(C(=O)c2noc(C(C)C)c2[N+](=O)[O-])CC1 | 95.4 | – | – | · | – | –
O=C(/C=C/c1ccc2c(c1)OCO2)Nc1nncs1 | – | 60 | – | – | – | 84
Cn1cc([C@]2(O)C(=O)Nc3ccc(OC(F)(F)F)cc32)c2ccccc21 | – | · | · | · | – | ·
CCC(=O)NCCc1nc2cc(NC(=O)c3ccc(F)cc3)ccc2n1C | – | – | – | · | – | –
CC1=CC2C(C(O)CC3(C)C2CC(C)C32OCOC23COCO3)C2(C)C/C(=C\O)C(=O)C=C12 (configuration not stated) | 93.7 | · | · | · | – | ·
C=CCn1c(SCC(=O)N2CCN(c3ccc(F)cc3)CC2)nnc1-c1ccco1 | – | – | – | – | – | –
O=[N+]([O-])c1cc(S(=O)(=O)C(F)(F)F)ccc1Sc1nc2ccccc2[nH]1 | 86 | – | – | – | – | –
SMILES | C8 TRAIL sens | SENP6 block | SENP8 block-1 | PPC-1+TRAIL kill | SENP8 block-2 | SENP7 inh
CC(C)Nc1ncnc2c1ncn2[C@H]1CN(CCN2CCOCC2)C[C@@H](CO)O1 | – | · | · | · | – | ·
O=[N+]([O-])c1ccc(CCNc2cccc3ccccc23)c([N+](=O)[O-])c1 | – | 54.8 | – | – | – | –
Cc1ccc(N2CCN(/N=C/C(Cl)=C/c3ccccc3)CC2)cc1 | – | – | – | – | – | –
Cc1ccc(CSc2nnc(SCC(=O)N/N=C/c3ccccc3OCC(=O)O)s2)cc1 | – | 88 | 60 | – | – | –
CC1CCN(C(=O)c2ccc3c(c2)C(=O)c2ccccc2-3)CC1 | – | · | · | · | – | ·
CC(C)(C)OC(=O)NCc1ccc(NC(=O)c2nc[nH]c2C(=O)NCCNC(=O)c2[nH]cnc2C(=O)Nc2ccc(CNC(=O)OC(C)(C)C)cc2)cc1 | 88 | – | – | · | – | –
Cc1ccc(S(=O)(=O)N(C)C)cc1NC(=S)Nc1cccc2ccccc12 | – | 90 | 84 | · | – | 56
C/C(=N\OC(=O)c1ccc(F)cc1)c1ccc(F)c(F)c1 | – | 80.5 | 72.8 | – | – | 92.0
O=c1[nH]c(-c2ccncc2)nc2ccccc12 | – | – | – | – | – | –
CCCCCNCc1cccc(Br)c1 | – | – | – | – | – | –
Nc1nc(-c2ccccc2)c(N=Nc2ccc(Cl)cc2)s1 | – | – | – | – | 46.0 | –
Cc1ccc(-n2nc3cc(C)c(N)cc3n2)cc1 | – | – | – | – | – | –
COc1ccc(CN(C(=O)CSc2nnc(-c3ccccc3C)o2)c2ccc(F)cc2)cc1 | 95.0 | – | – | – | – | –
COc1cc(SC)ccc1C(=O)Nc1ccc(OCC(=O)N2CCOCC2)cc1 | 85.8 | – | – | · | – | –
O=C(/C=C/c1cccs1)Nc1cccc(NC(=O)/C=C/c2cccs2)n1 | 73 | – | – | – | – | –
Clc1nc(Cl)c2ncn(-c3ccccc3)c2n1 | 65 | · | · | · | – | ·
CCc1c(C)nc2cc(-c3ccccc3)[nH]n2c1=O | – | – | – | · | – | –
CC1CCCC12NC(=O)NC2=O (configuration not stated) | – | · | · | · | – | ·
O=C(/C=C/c1ccc(Cl)cc1)c1ccc([N+](=O)[O-])o1 | 59.8 | – | – | · | – | –
O=C(COc1ccccc1)Nc1ccc(-c2ccc(N3CCOCC3)nn2)cc1 | – | – | – | · | – | –
CCCCn1c(N)c(N(CC(C)C)C(=O)c2cc3c(s2)CCCCC3)c(=O)[nH]c1=O | – | – | – | · | – | –
N/C(=N\OC(=O)/C=C/c1ccccc1)c1cccnc1 | – | – | – | – | – | –
COc1ccc(/C=C2/C(=O)N(c3cccc(F)c3)N=C2C)c(OC)c1 | – | – | – | · | 41 | –
CC(C)C(=O)Nc1c(-c2ccccc2)c(=O)c2ccccc2n1C | – | – | – | – | – | –
CCCN1C(=O)/C(=C/C=C2\N(CC)c3ccccc3C2(C)C)SC1=S | – | – | – | – | 44 | –
COc1ccccc1CN1CC(C(=O)NCc2cc(F)cc(C(F)(F)F)c2)CCC1=O (configuration not stated) | – | – | – | · | – | –
NC(=O)c1oc2ccccc2c1NC(=O)c1ccc([N+](=O)[O-])o1 | 74.4 | – | – | · | – | –

From PubChem
